PubChem BioAssay
Activity calls are given as the source filed them.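 How the source made its calls, unless noted: active means mean inhibition above 46.68%, the untreated control wells mean plus 3 SD; inactive means the rest.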

Tests used:
[1] = biological target: Nuclear receptor coactivator 1 (Homo sapiens) (UniProt Q15788); experiment: NCOA1 GAL4-fusion reporter inhibition – cell-based, luminescence, quadruplicate, confirmation (AID 588820); details: HEK293 GAL4-SRC1 luciferase reporter, at 3.6 µM, stronger effect = higher value;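 further: 0% = DMSO wells and 100% = gossypol 36 µM treated wells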
Sequence of Nuclear receptor coactivator 1 (Homo sapiens) (Q15788 whole entry, looked up, the tested form may be a part): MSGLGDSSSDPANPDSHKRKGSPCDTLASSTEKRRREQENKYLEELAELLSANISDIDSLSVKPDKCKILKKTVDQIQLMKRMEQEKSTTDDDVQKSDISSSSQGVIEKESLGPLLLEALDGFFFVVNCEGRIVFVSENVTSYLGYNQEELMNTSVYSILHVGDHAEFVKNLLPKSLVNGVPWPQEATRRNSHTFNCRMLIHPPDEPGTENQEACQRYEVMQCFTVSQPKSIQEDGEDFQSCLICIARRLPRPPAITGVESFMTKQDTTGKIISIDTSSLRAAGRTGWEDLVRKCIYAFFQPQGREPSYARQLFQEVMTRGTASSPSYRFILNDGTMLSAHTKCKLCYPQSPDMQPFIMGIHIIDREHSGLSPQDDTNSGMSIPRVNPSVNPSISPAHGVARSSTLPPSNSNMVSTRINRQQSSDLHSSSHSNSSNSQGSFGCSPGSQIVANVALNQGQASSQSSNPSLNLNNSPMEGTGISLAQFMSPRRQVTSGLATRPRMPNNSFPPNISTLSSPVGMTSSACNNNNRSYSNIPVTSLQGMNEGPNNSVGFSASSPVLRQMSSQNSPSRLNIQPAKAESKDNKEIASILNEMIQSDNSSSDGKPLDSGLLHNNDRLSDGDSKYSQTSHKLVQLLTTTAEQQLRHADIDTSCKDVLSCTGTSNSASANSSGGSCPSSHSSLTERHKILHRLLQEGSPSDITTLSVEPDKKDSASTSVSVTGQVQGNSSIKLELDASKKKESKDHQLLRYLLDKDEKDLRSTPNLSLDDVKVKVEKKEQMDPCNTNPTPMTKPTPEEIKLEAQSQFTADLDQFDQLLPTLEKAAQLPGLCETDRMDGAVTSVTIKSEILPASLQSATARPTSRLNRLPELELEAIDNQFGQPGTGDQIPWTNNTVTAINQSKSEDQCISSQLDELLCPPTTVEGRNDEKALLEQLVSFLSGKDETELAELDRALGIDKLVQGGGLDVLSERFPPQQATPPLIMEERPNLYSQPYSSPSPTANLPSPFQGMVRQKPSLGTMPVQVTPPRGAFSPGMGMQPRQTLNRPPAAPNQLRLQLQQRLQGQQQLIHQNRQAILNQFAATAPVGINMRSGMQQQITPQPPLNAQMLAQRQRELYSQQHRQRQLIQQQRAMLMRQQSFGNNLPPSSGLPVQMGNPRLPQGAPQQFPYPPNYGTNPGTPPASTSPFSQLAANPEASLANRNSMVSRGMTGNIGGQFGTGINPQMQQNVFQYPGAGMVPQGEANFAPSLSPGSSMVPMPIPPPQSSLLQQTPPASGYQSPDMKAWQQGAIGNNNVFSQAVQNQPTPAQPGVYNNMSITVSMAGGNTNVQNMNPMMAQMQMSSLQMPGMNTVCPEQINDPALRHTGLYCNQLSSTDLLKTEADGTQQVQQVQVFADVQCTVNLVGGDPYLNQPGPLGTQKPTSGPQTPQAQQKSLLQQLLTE

[2] = repression of VP16-driven luciferase reporter – cell-based, luminescence, high throughput, counter-screen for SRC1 inhibitor project (AID 588824; in the data active means inhibition above about 25%); details: cell-based VP16 transactivation luciferase luminescence; at 3.6 µM; stronger effect = higher value

SMILES	inhibition [1]	inhibition [2]
CN1CCN(C(=O)CCN2C(=O)/C(=C/c3cccc(Br)c3)SC2=S)CC1	10.7% (inactive)	16.9% (inactive)
Cc1cccc(NC(=O)CSc2nnc(NC(=O)C3CC3)s2)c1C	-3.25% (inactive)	6.7% (inactive)
Cc1ccc(-n2c(C)nn(CC3CC3)c2=O)cc1	2.58% (inactive)	-3.08% (inactive)
Cc1ccoc1C(=O)NCCNC(=O)c1occc1C	-20.6% (inactive)	-15.1% (inactive)
Cc1nn(-c2ccccc2)c(N2CCCC2)c1/C=N/NC(=O)c1cc(-c2cccnc2)nc2ccccc12	-42.9% (inactive)	-7.83% (inactive)
COc1ccc(OC)c(/C=C2\NC(=O)NC2=O)c1	29.5% (inactive)	15.5% (inactive)
COc1cccc(-c2cc(C(=O)Nc3cc(C)n(Cc4ccc(Cl)cc4)n3)no2)c1	1.04% (inactive)	18.9% (inactive)
COc1ccc(-c2cc(C(=O)NCCCN3CCOCC3)c3ccccc3n2)cc1OC	-12.4% (inactive)	-2.84% (inactive)
CC(C)C[C@H]1CNC(=S)N1C[C@H]1CCCN1C[C@H](CC(C)C)N1C[C@H](CC(C)C)N(CCc2ccccc2)C1=S	-1.01% (inactive)	1.5% (inactive)
COc1ccc(OCC(=O)Nc2ccc3c(c2)n(C)c(=O)n3C)cc1	-14.2% (inactive)	-5.89% (inactive)
NC(N)=N/N=C/c1ccc(Cl)c([N+](=O)[O-])c1	-20.2% (inactive)	-0.27% (inactive)
O=C(O)c1cc(=O)[nH]c2ccc(S(=O)(=O)Nc3ccc(F)cc3)cc12	-12.9% (inactive)	7.7% (inactive)
CC(=O)C1=C(C)NC2=C(C(=O)CC(C)(C)C2)C1C (configuration not stated)	28% (inactive)	15.6% (inactive)
CSc1nc(N)nc2c1ncn2CC(=O)N1CCN(Cc2c(C)cc(C)cc2C)CC1	-3.22% (inactive)	34.5% (active)
Cn1c(O)c(N=NC(=N)N)c2ccccc21	5.65% (inactive)	11.6% (inactive)
CC(=O)NC(c1cc(Cl)c2cccnc2c1O)C1CC1 (configuration not stated)	30.9% (inactive)	8.51% (inactive)
O=C(O)CN1C(=O)/C(=C\c2ccccc2OCc2ccc(Cl)cc2Cl)SC1=S	32% (inactive)	-7.27% (inactive)
O=C(COC(=O)COc1ccccc1)NCCc1ccccc1	-16.7% (inactive)	-1.43% (inactive)
COc1ccc(C2c3cc(OC)c(OC)cc3CCN2S(C)(=O)=O)cc1OC (configuration not stated)	9.85% (inactive)	9.73% (inactive)
Cc1c(C(=O)N/N=C/C(C)C)[nH]c2ccc([N+](=O)[O-])cc12	17.2% (inactive)	14.8% (inactive)
CCN(Cc1ccncc1)C(=O)CC1C(=O)NCCN1Cc1ccc(F)c(F)c1 (configuration not stated)	30.1% (inactive)	17% (inactive)
COc1ccc2nc(N3CCN(C(=O)c4ccc5ncsc5c4)CC3)sc2c1	-5.74% (inactive)	-0.4% (inactive)
O=C(CCCn1c(=S)[nH]c2ccsc2c1=O)Nc1ccc2c(c1)OCCO2	-1.89% (inactive)	-10.8% (inactive)
Cc1cc(C)c2nc(NNC(=O)c3ccc(S(=O)(=O)N4CCc5ccccc5C4)cc3)sc2c1	32.2% (inactive)	30% (active)
Cc1cc(CSc2ccccc2)ccc1NC(=O)c1ccc(CN2CCOCC2)cc1	-33.7% (inactive)	33.4% (active)
Cc1cc(C)nc(/N=C(\N)Nc2ccc(CC(=O)OC(C)C)cc2)n1	-11.9% (inactive)	16.6% (inactive)
